Our source for the INHIBITION values is ChEMBL document CHEMBL4513216, “Probing the Open Global Health Chemical Diversity Library for Multistage-Active Starting Points for Next-Generation Antimalarials” (ACS Infect Dis, 2020).

Screen size: about 65,000 compounds; about 2,100 (3.2%) showed an effect of 50% or more. The median lay at about -52%. Many of the other results were omitted from the sample, so strong results are more common in it than they were.

The assay concerns Plasmodium falciparum. Briefly: Screen against P. falciparum Asexual Blood Stage (ABS), at 5uM. Format: functional, Dd2. The conditions noted are these: tested at 5 uM.
Turning to `c1ccc(Cc2nc(CNC3CCC4(CCNCC4)CC3)no2)cc1`, the INHIBITION is recorded as 39.2%. On to `N#CC1(C(=O)N2CCOC(c3ccc(Cl)cc3)C2)CCCC1` (stereo not given), for which the INHIBITION was -11.4%. Take `CC(=O)N1CCO[C@@H]2CN(Cc3ccccc3F)C[C@@H]2C1`: the INHIBITION is on record as -77.7%. `O=C(c1ccoc1)N1CC[C@@H]2O[C@@H](COCc3ccccn3)CC[C@@H]21`: the INHIBITION is given as -109%. Take `O=C1CC(c2ccc(C(=O)O)cc2)c2c(sc3c2CCCC3)N1` (stereo not given): the INHIBITION is listed as -3.15%. As to `Cc1ccc(CN(CCCN2CCOCC2)Cc2cnc(C)n2C)o1`, the INHIBITION is 55.1%.

Regarding `Cc1cnn(CCNCC(O)COc2ccc(Cl)cc2Cl)c1` (stereo not given), the INHIBITION is recorded as 20.2%.

As to `CCC(O)(CNCc1ncc[nH]1)c1ccc(Br)cc1` (stereo not given), the INHIBITION is 67.5%. As for `COCCc1noc(CN2CCc3nn(C(C)C)c(=O)cc3C2)n1`, the INHIBITION is reported as -60.6%. As for `CCN(CC)CC1CN(CCc2ccccc2)Cc2nccn2C1` (stereo not given), the INHIBITION is 58.7%. `COc1cccc(Cn2cc(N3C(=O)CCC3=O)cn2)c1`: the INHIBITION was -83.8%. Consider `O=C(COC[C@]12COC[C@H]1CN(C1CCC1)C2)N1CCCC1`, for which the INHIBITION is reported as -115%. Take `O=C(NCc1cccnc1-n1cncn1)c1ccncc1`: the INHIBITION is reported as -55.2%. Under `O=C(NCCN1CCCCC1)c1ccn(-c2ccccc2)n1` stands -37.9%.

On to `COC(=O)N1CCCCC1C(=O)N1CCN(c2cccnc2)CC1` (stereo not given), for which the INHIBITION is recorded as -87.5%. `Cc1nccn1CCC1CCCCN1Cc1ccc2c(c1)OCCO2` (stereo not given): the INHIBITION is given as 46.4%.

As to `O=C(NCc1ccco1)[C@@H]1CCO[C@@H]2CCN(CC3CC3)C[C@@H]21`, the INHIBITION was -37.9%. For `COCCN1C(=O)CO[C@H]2CN(Cc3ccccc3Cl)C[C@@H]21`, the INHIBITION is recorded as -123%. With `O=C1N(Cc2cccc(F)c2F)CCCC1(O)CNCc1ccccc1` (stereo not given), the INHIBITION is listed as 61.9%.

With `Cc1cnn(CC2CCN(CC(O)COc3ccc(F)cc3)CC2)c1` (stereo not given), the INHIBITION is listed as -39.2%.

For `CC(C)Nc1nc(N2CCCC2)nc2c1CN(c1ncc(F)cn1)CC2`, the INHIBITION worked out at 23.3%. As for `Cc1cc(C(=O)NCc2ccc(N3CCN(C)CC3)nc2)c(C)s1`, the INHIBITION is given as -56.2%. Under `CCCN(CCC)c1ncc(S(=O)(=O)c2ccc(OC)cc2)c(N)n1` stands 67.6%.

Consider `COCC(=O)N1CCC2(CC1)CN(c1ccccn1)CCO2`, for which the INHIBITION is reported as -89.8%. As for `O=C(c1cocn1)N1C[C@H]2CCC[C@@]2(COc2ccccn2)C1`, the INHIBITION is on record as 52.1%. In the case of `CN(C)c1ncc(C2Nc3cc(Cl)ccc3C3=NCCCN32)cn1` (stereo not given), the INHIBITION was -9.81%. Regarding `COCCN1CCN(Cc2cnc(C(C)C)nc2)CC1`, the INHIBITION was -72.3%. Take `COCC(c1cccc(C(F)(F)F)c1)N(C)C(=O)c1cccnc1` (stereo not given): the INHIBITION turned out to be 66.9%. With `CS(=O)(=O)N1CC2(CCCN(CC3CC3)C2)Cc2ccccc21` (stereo not given), the INHIBITION came to 69.8%. The figure for `Cc1ccc(C)c(S(=O)(=O)N2CCN(C)C3(CCC(=O)N(C)CC3)C2)c1` (stereo not given) is -107%; for `COc1ccc(S(=O)(=O)NC(=O)COc2ccc3c(c2)CCC3)cc1` it is -119%. The figure for `CCOc1ccccc1CNC(=O)N1CCC(n2cncn2)CC1` is -19.1%.

As to `O=C(Cn1ccnc1)N1C[C@@H]2CC[C@H](Oc3ccccc3Cl)[C@@H]2C1`, the INHIBITION was -43.2%. Regarding `CC(C)OCCCNC(=O)CN(c1ccc(F)c(F)c1)S(C)(=O)=O`, the INHIBITION is on record as -105%. In the case of `NC(=O)c1ccc(C2CCCNC2)nc1` (stereo not given), the INHIBITION is reported as -43.7%. On to `CN(C)CC(=O)N1CCCCC1c1nc(N)ncc1-c1ccccc1` (stereo not given), for which the INHIBITION is on record as 50.9%. Turning to `COc1cccc(CN2CCCCC2c2n[nH]cc2-c2cc(C)no2)c1` (stereo not given), the INHIBITION is 35.3%. Under `Cc1nc(C2(O)CCCNCC2)sc1CCOc1ccccc1Cl` (stereo not given) stands 54.5%; under `Cc1nnc(NCc2cccnc2OCC(F)(F)F)c(C#N)c1C`, -46.2%; under `CCNC(=O)C1CCN(Cc2ccc(C(=O)Nc3nnc(C)s3)cc2)C1` (stereo not given), -162.2%. In the case of `CCc1nc(C)c(C(=O)NCCn2nc3ccccn3c2=O)s1`, the INHIBITION was -71.9%. In the case of `O[C@@H]1C[C@H]2CN(Cc3ccccc3Cl)[C@H](Cc3ccccc3)CN2C1`, the INHIBITION came to 56.3%. For the molecule `Cc1nc(C)n(CC2CCCN2Cc2cn3ccsc3n2)n1` (stereo not given), the INHIBITION is listed as -20.5%. As for `O=C1CCCC2(CCN(C(=O)c3cnccn3)CC2)N1`, the INHIBITION was -96.5%.

With `CC(C)C(=O)N1CCC(C2C(=O)Nc3ccccc32)CC1` (stereo not given), the INHIBITION came to -81.3%. Consider `COCCOCC1(CNCc2ccc(OC)cc2)C[C@@H](O)[C@@H](O)C1` (stereo not given in full), for which the INHIBITION was -77.3%.

In the case of `CC(C)c1ccc(C(CN)N2CCc3sccc3C2)cc1` (stereo not given), the INHIBITION turned out to be 69.8%. Consider `Cc1nn(C)c(N(C)C)c1CNCc1ccccc1CN(C)C`, for which the INHIBITION was 18.8%.

Take `OC1(CNCc2ccc(F)c(C(F)(F)F)c2)CCSCC1`: the INHIBITION amounted to 56.4%. Consider `CCc1noc(C2CCCCN2C(=O)c2nnc3ccccc3n2)n1` (stereo not given), for which the INHIBITION is given as 65.5%.

As for `O=C(N1CCCC1)N1CCC[C@]2(C[C@@H](OCc3ccncc3)CO2)C1`, the INHIBITION is recorded as -71.6%. For `NC(=O)c1cccc(C2CCN(c3ncccn3)CC2)n1`, the INHIBITION is on record as -58%.

For the molecule `CN(C)CCN(Cc1ccc(C(F)(F)F)cc1)C(=O)c1cc[nH]n1`, the INHIBITION is reported as 35.8%.

Turning to `COc1cccc(CNCc2ccnc(N3CCOCC3)c2)c1OC`, the INHIBITION came to -35.6%.

As for `CC(Cn1ccnc1)NC(=O)N1CCN(Cc2ccncc2)CC1` (stereo not given), the INHIBITION stood at -125%. As to `c1cn(-c2ccc(N3CCC(NC4CC4)CC3)cc2)cn1`, the INHIBITION is recorded as 18.4%.

`CCn1c(=O)nc(N)c2c(-c3ccc(OC)cc3)csc21`: the INHIBITION is -67.6%. On to `COCC1(C(=O)N[C@H]2CN(c3nnc(C)s3)C[C@@H]2C2CC2)CCC1`, for which the INHIBITION was -176%. Take `O=C(NC1CC1)[C@@H]1CCO[C@@H]2CCN(CC3CCC3)C[C@@H]21`: the INHIBITION was -89.4%. For the molecule `CNc1nc(CNC(=O)Nc2cccc(CSC)c2)cs1`, the INHIBITION was 28.7%. As for `CCC(Nc1nc(CCN)nc2ccccc12)c1cccs1` (stereo not given), the INHIBITION worked out at 63.5%. As for `CN(C)C(=O)CN1C(=O)CCC12CCN(Cc1ccc(F)cc1)CC2`, the INHIBITION is on record as -99.9%. Regarding `CCOc1nn(CC)cc1-c1nnc(SCc2ccccn2)n1C`, the INHIBITION is on record as -121%. With `Cc1nc(CN2CC[C@H](OCC3CC3)[C@@H]2Cc2cccnc2)cs1`, the INHIBITION worked out at 60.4%.

In the case of `Cc1nc(C)n(CC2CCCN(CC(=O)Nc3cc(C)on3)C2)n1` (stereo not given), the INHIBITION is 3.79%.

As to `O=S(=O)(c1ccccc1F)N1CCCC(c2nccs2)C1` (stereo not given), the INHIBITION is on record as -129%. Take `CNCc1cc(C)n(-c2ccccc2OC)c1C`: the INHIBITION is 30.8%. As for `CCCC(=O)N1CC[C@@H]2[C@H](CC1)N(Cc1cccc(C)n1)CCS2(=O)=O`, the INHIBITION was -82%. Turning to `CCN1CCC2(CC1)CN(C(=O)c1cccnc1)c1ccc(Cl)cc12`, the INHIBITION is given as 13.4%.

With `Cc1nc(CN(C)CC2CCCN2c2cccnn2)oc1C` (stereo not given), the INHIBITION was -18.6%.

For the molecule `COc1c(C(=O)NCC(C)C)nnn1Cc1ccccc1`, the INHIBITION came out at -128%.

Turning to `O=C(Cc1ccsc1)N1CCC(c2noc(-c3cccnc3)n2)CC1`, the INHIBITION is -53.4%. Regarding `CN1CCNCC(Cc2cnc3ccccc3c2)C1` (stereo not given), the INHIBITION is -67.9%. In the case of `Cn1cc([C@@H]2CN(S(=O)(=O)c3cccnc3)C[C@H]2N)c2ccncc21`, the INHIBITION is -21.6%. As to `CN([C@@H]1CC[C@@H](N2CCOCC2)[C@@H]1O)S(=O)(=O)c1ccccc1`, the INHIBITION is -97.1%. Consider `NC(=O)c1cccnc1N1CCN(c2ncnc3c2CCNC3)CC1`, for which the INHIBITION was -103%. On to `CCS(=O)(=O)N1CCC(C(=O)NC(Cc2ccsc2)c2nccs2)CC1` (stereo not given), for which the INHIBITION is on record as -83.8%. Under `CS(=O)(=O)CCN1CCN(c2ccc(Cl)cn2)CC1` stands 0.0372%. In the case of `Cn1cc(CN2CCCC3(COCCN(Cc4c[nH]nn4)C3)C2)cn1` (stereo not given), the INHIBITION worked out at -58.4%. `O=C(NC1CCC1)C1=NOC2(CCN(Cc3ccco3)C2)C1` (stereo not given): the INHIBITION is -31.3%. In the case of `O=S(=O)(C1CC1)N1CC[C@]2(C[C@@H](Oc3ncccc3F)CO2)C1`, the INHIBITION came to -24.1%. With `Cc1ccc(CN(Cc2c[nH]cn2)C2CC(C)(C)NC(C)(C)C2)o1`, the INHIBITION was -50.8%. On to `Cc1ccc(NC(=O)Cn2ncc(SCC(N)=O)c(Cl)c2=O)c(F)c1`, for which the INHIBITION is reported as -57.4%. For `CC(C(=O)N1CCN(Cc2ccc(C#N)cc2)CC1)n1ccnc1` (stereo not given), the INHIBITION was -162%. In the case of `O=C1CC(c2ccccc2)c2cnn(C3CCCC3)c2N1` (stereo not given), the INHIBITION is -173%.

Regarding `COc1ccc(CN2CCCC2)cc1Oc1ccc(NC(C)=O)cc1`, the INHIBITION was -44.6%. As for `CS(=O)(=O)N1CC2(CCN(CC3CCCCC3)CC2)Cc2ccccc21`, the INHIBITION was 63.8%. Regarding `CN(C)CCN1C(=O)CCC12CCN(Cc1cccs1)CC2`, the INHIBITION was 58.2%. Turning to `Cc1cnc(N2C[C@H]3CCCC(N(C)Cc4ccccn4)[C@H]3C2)nc1` (stereo not given in full), the INHIBITION is recorded as -4.92%.

As for `COc1ccc(CN2CCC(O)(CN3CCCCC3)C2)c(C)c1` (stereo not given), the INHIBITION came out at 67.6%. Take `Cc1nnc2n1CCN(C(=O)C(C)Oc1ccc(C#N)cc1)C2` (stereo not given): the INHIBITION was -140%. `CC1CCCN(C(=O)c2ccc(N(C)Cc3cnn(C)c3)nc2)C1` (stereo not given): the INHIBITION is -222%.

Consider `COCCn1cc2c(n1)C(CNCc1ccc(F)cc1)OCC2` (stereo not given), for which the INHIBITION is on record as -11.4%. For the molecule `COCCN1C(=O)[C@]2(CC[C@@H]3CN(Cc4ccccc4F)C[C@@H]32)N=C1C`, the INHIBITION was -37.9%. Regarding `N#Cc1ccc(N2CCC3(CC2)CC(OCc2cccnc2)CO3)cc1` (stereo not given), the INHIBITION was -57.3%.

As to `COc1ccc(C(C)CCNC2CCN(c3ccccn3)CC2)cc1` (stereo not given), the INHIBITION was 68.2%. The figure for `COc1cc(NC2CCS(=O)(=O)CC2)ncn1` is -119%; for `Clc1ccc(C2(NCc3noc(C4CC4)n3)CCC2)cc1` it is 16.7%; for `CC(O)CN1CCC(CNCc2cccc(C(N)=O)c2)CC1` (stereo not given) it is -73.1%.

As to `CCCn1ccc(C(=O)Nc2ccc3c(c2)C(C)(C)C(=O)N3C)n1`, the INHIBITION was -3.4%. The figure for `c1cc(-c2ccc3c(c2)CCC32CCN(c3nncs3)CC2)co1` is 3.66%; for `CC(=O)N1CCCC(c2ccc(Br)cn2)C1` (stereo not given) it is -147%. Regarding `O=C(Cc1ccccc1Cl)NCCN1CCC(c2cccs2)CC1`, the INHIBITION is listed as 63.6%.

Consider `O=C(c1cccc(Cl)c1)N1CCCn2c(CN3CCCCC3)nnc2C1`, for which the INHIBITION is 10.2%.

In the case of `CC(C)C(C(=O)N1CCCN(c2nccs2)CC1)n1cncn1` (stereo not given), the INHIBITION is reported as -114%.
